# Shown is part of a subset that was picked to be rich in hits.
# IDE exosite FP – displaces the probe from the exo-site of human IDE. purified IDE, FL-6b probe fluorescence polarization; active compounds read low. P14735. actives 6.3% (n = 17,000). z-score at 20 µM;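 active means z-score of -3 or lower, meaning strong loss of probe binding signal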;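 further: His-tagged human IDE residues 42-1019 made in E. coli with 30 nM FL-6b probe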
# A number is an active result; . = inactive; ! = repeats disagree.
SMILES,IDE exosite FP
FC(F)(F)c1cccc(CN2[C@@H]3CNC[C@H]2C3c2ccc(-c3ccncc3)cc2)c1 (stereo not given in full),.
CCc1cnc(N2[C@H](C#N)[C@@H](c3ccc(C#CC(C)C)cc3)[C@@H]2CO)s1,.
O=C(Nc1ccc2c(c1)[C@@H]1C[C@H](CC(=O)N3CCc4ccccc4C3)O[C@@H](CO)[C@@H]1O2)c1ccc2c(c1)OCO2,.
CCS(=O)(=O)N1CCCCN2[C@H](C1)[C@H](c1ccc(-c3ccccc3F)cc1)[C@@H]2CO,.
CCN(C[C@@H]1N[C@H](CO)[C@H]1c1ccc(-c2ccccc2)cc1)C(=O)COC,.
COc1ccccc1NC(=O)N1CCCCN2[C@H](C1)[C@@H](c1ccc(-c3ccc(C)cc3)cc1)[C@@H]2CO,.
CN1c2ccc(C#Cc3cccnc3)cc2[C@@H]2[C@@H](CCN2C(=O)CN2CCOCC2)[C@H]1CO,.
CCCNC(=O)N1C[C@H](C)[C@H](OC)CN(C)C(=O)c2ccc(NC(=O)CC)cc2OC[C@H]1C,.
CC(=O)N1CC(=O)N2[C@H](CO)[C@@H](c3ccc(-c4ccc(C#N)cc4)cc3)[C@H]2C1,.
O=C(c1cnccn1)N1CC(=O)N2[C@H](C1)[C@@H](c1ccc(-c3ccccc3)cc1)[C@@H]2CO,-6.04
COc1ccccc1C#Cc1ccc([C@H]2[C@H]3CN(C(=O)C4CCC4)CCCCN3[C@H]2CO)cc1,-17.5
COc1ccc(-c2ccc([C@H]3[C@H](C#N)N(C(=O)NC4CCCCC4)[C@H]3CO)cc2)cc1,.
CCC(=O)N1[C@H](CO)[C@H](c2ccccc2)C12CN(C(=O)c1ccncc1)C2,.
COc1ccc2c3c(n(C)c2c1)[C@@H](CO)N(C(=O)c1ccccc1)CC31CCN(C(=O)c2ccccc2)CC1,.
O=C(CN1CCOCC1)N1CCCCN2[C@H](C1)[C@H](c1ccc(/C=C/c3ccccc3)cc1)[C@@H]2CO,-8.16
COc1ccccc1C(=O)N1C[C@@H]2[C@H](c3ccccc31)[C@H](CO)N2C(=O)Cc1ccccc1,.
CCCNC(=O)N1CC2(C1)CN(Cc1ccc(F)cc1)[C@H](CO)c1[nH]c3cc(OC)ccc3c12,.
CCCC#Cc1ccc([C@H]2[C@H](CO)N3C(=O)CN(C(=O)c4cccc(F)c4)C[C@@H]23)cc1,.
C[C@H]1CN([C@@H](C)CO)S(=O)(=O)c2ccc(C#CCC3CCCC3)cc2O[C@H]1CN(C)C(=O)c1cnccn1,.
C/C=C/c1ccc([C@@H]2[C@@H](C#N)N(C(=O)Cc3ccccn3)[C@@H]2CO)cc1,.
O=C(Nc1ccccc1F)N1CCCCN2[C@H](CO)[C@@H](c3ccc(-c4cccnc4)cc3)[C@@H]2C1,.
Cc1cccc(S(=O)(=O)N2CCCCN3[C@@H](CO)[C@H](c4ccc(-c5ccncc5)cc4)[C@@H]3C2)c1,.
Cc1cccc(-c2ccc([C@@H]3[C@@H](CO)N4CCCCN(Cc5ccncc5)C[C@H]34)cc2)c1,-5.02
COCC(=O)N1CCCCN2[C@H](CO)[C@H](c3ccc(C#Cc4cccnc4)cc3)[C@H]2C1,.
CCC(=O)N1[C@@H](CO)[C@@H](c2ccccc2)C12CN(C(=O)c1ccncc1)C2,.
SMILES,IDE exosite FP
CC(C)CC#Cc1ccc([C@@H]2[C@H](CO)N3C(=O)CN(C(=O)NC4CCCCC4)C[C@@H]23)cc1,.
C[C@@H]1CN([C@H](C)CO)C(=O)c2cc(NC(=O)Cc3ccccc3)ccc2O[C@@H](C)CCCCO[C@H]1CN(C)Cc1ccncc1,.
COc1ccc(C#Cc2ccc([C@@H]3[C@@H](CO)N4C(=O)CN(C(=O)NC(C)C)C[C@@H]34)cc2)cc1,.
C[C@H](O)C#Cc1ccc([C@@H]2[C@H](CO)N3CCCCN(C(=O)c4cccc(F)c4)C[C@@H]23)cc1,.
COc1ccccc1-c1ccc([C@H]2[C@H](CO)N3CCCCN(Cc4ccncc4)C[C@@H]23)cc1,-8.05
COc1ccc(C#Cc2ccc([C@@H]3[C@H](CO)N4CCCCN(C(=O)Nc5ccccc5)C[C@@H]34)cc2)cc1,.
COc1ccc(C#Cc2ccc([C@H]3[C@H]4CN(Cc5ccncc5)CCCCN4[C@H]3CO)cc2)cc1,.
O=C(c1cnccn1)N1CC(=O)N2[C@H](CO)[C@@H](c3ccc(/C=C/c4ccccc4)cc3)[C@H]2C1,-6.5
CC(=O)N1CC(=O)N2[C@@H](CO)[C@H](c3ccc(-c4ccc(C)cc4)cc3)[C@@H]2C1,.
C[C@@H](O)C#Cc1ccc([C@H]2[C@H]3CN(C(=O)c4ccc(F)cc4)CCCCN3[C@H]2CO)cc1,.
C[C@H]1CC=CC[C@@H](c2ccc3c(c2)OCO3)NC(=O)[C@H](C)N(C)C(=O)c2ccccc2O1 (mixture of isomers),.
COc1cccc(S(=O)(=O)N2[C@@H]3CNC[C@H]2C3c2ccc(-c3ccccc3C)cc2)c1 (stereo not given in full),-5.31
COc1cccc(-c2ccc(C3[C@H]4CNC[C@@H]3N4C(=O)Nc3ccccc3Cl)cc2)c1 (stereo not given in full),.
CN(C)C(=O)c1cccc(-c2ccc([C@H]3[C@H](CO)N4CCCCN(CCC(F)(F)F)C[C@@H]34)cc2)c1,.
COc1ccc2c3c([nH]c2c1)[C@@H](CO)N(Cc1ccncc1)CC31CCN(CC2CCOCC2)CC1,.
OC[C@@H]1[C@H](c2ccc(-c3ccccc3)cc2)[C@H]2CN(Cc3ccccn3)CCCCN12,.
COCC(=O)N1CCCCN2[C@H](CO)[C@H](c3ccc(C#Cc4cccnc4)cc3)[C@@H]2C1,-3.1
COc1cccc(C#Cc2ccc([C@@H]3[C@H](C#N)N(C(=O)C4CC4)[C@H]3CO)cc2)c1,.
O=C(CN1CCOCC1)N1CCCCN2[C@H](CO)[C@H](c3ccc(-c4ccccc4)cc3)[C@H]2C1,.
